Reference: PubChem BioAssay (NCATS)
Several values for one entry are separate records, joined by “and”; a condition that tells them apart may be missing. Identical values can stand only once. Records with an inconclusive call do not appear. Activity calls are given as the source filed them. Unless noted, calls come from the whole dose curve.

Tests used:
[1] = molecular target: Estrogen receptor (Homo sapiens) (UniProt P03372); assay: qHTS assay for small molecule antagonists of estrogen receptor alpha signaling (AID 588513; active = well fitted curve in the direction sought with a large enough effect in the signal ratio, with a control signal flat, not every such curve was filed as active; the % refers to the signal ratio; note: potency is the fitted concentration of half-maximal effect)
Estrogen receptor (Homo sapiens), sequence (P03372 whole entry, looked up): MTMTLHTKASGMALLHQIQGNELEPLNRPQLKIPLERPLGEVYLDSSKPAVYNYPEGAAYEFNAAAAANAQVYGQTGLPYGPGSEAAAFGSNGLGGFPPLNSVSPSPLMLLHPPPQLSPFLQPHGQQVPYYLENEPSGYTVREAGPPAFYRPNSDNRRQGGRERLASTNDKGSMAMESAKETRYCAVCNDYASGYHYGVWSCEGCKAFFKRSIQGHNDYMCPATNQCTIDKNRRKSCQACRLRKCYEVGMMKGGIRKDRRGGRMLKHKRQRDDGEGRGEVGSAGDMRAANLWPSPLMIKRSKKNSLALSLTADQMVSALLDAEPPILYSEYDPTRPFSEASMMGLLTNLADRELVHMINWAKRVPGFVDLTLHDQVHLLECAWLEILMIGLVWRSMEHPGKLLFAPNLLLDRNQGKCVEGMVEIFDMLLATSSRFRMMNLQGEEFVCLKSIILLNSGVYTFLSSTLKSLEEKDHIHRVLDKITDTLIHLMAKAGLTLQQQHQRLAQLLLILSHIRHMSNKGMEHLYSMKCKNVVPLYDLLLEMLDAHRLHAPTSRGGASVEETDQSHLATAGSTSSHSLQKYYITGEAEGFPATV
How it was run: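 Antagonist-mode qHTS in ER-alpha-UAS-bla HEK 293 cells: compound titration, 0.5nM estradiol for 18 h, CCF4 fluorescence, Hill-derived IC50.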

[2] = molecular target: Bile acid receptor (Homo sapiens) (UniProt Q96RI1); assay: qHTS assay for small molecule antagonists of farnesoid X receptor signaling (AID 588526); note: potency is the fitted concentration of half-maximal effect
Bile acid receptor (Homo sapiens), sequence (Q96RI1 whole entry, looked up): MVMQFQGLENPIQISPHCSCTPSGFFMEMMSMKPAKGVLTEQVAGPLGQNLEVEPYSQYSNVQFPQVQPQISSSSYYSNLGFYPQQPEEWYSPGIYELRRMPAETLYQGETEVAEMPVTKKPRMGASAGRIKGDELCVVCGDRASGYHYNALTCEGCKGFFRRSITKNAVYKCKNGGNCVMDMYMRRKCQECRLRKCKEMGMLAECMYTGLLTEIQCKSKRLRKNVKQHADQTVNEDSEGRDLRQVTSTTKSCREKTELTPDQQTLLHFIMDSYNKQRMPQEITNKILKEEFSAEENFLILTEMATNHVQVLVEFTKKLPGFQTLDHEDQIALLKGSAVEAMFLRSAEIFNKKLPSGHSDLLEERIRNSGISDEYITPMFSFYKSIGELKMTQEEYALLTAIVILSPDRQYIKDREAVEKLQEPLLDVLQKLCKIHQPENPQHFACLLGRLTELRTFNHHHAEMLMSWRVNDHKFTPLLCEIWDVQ
How it was run: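 Concentration-response titrations were fitted to the Hill equation for half-maximal inhibition and maximal response, with data normalised to 50 uM chenodeoxycholic acid and DMSO control wells. Cells: FXR-UAS-bla HEK293T, dialyzed FBS.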

[3] = molecular target: Bile acid receptor (Homo sapiens) (UniProt Q96RI1); assay: qHTS assay for small molecule agonists of farnesoid X receptor signaling (AID 588527); conditions: HEK293T FXR-UAS-bla, beta-lactamase ratio, 16 h; activation: stronger effect = higher value;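 note: series mostly up to about 77 µM; 0% = vehicle basal and 100% = reference agonist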
How it was run: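 Quantitative HTS used FXR-UAS-bla HEK293T cells with 16 h compound incubation at 37 C. EC50 values came from concentration-response curves normalized to chenodeoxycholic acid.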

[4] = molecular target: Peroxisome proliferator-activated receptor gamma (Homo sapiens) (UniProt P37231); assay: qHTS assay for small molecule antagonists of peroxisome proliferator-activated receptor gamma signaling (AID 588537; active = well fitted inhibition curve with a large enough effect in the signal ratio, with a control signal flat, not every such curve was filed as active; the % refers to the signal ratio;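 note: reporter cells co-stimulated with 50 nM rosiglitazone agonist during compound treatment; % of control where 0% means no effect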)
Peroxisome proliferator-activated receptor gamma (Homo sapiens), sequence (P37231 whole entry, looked up): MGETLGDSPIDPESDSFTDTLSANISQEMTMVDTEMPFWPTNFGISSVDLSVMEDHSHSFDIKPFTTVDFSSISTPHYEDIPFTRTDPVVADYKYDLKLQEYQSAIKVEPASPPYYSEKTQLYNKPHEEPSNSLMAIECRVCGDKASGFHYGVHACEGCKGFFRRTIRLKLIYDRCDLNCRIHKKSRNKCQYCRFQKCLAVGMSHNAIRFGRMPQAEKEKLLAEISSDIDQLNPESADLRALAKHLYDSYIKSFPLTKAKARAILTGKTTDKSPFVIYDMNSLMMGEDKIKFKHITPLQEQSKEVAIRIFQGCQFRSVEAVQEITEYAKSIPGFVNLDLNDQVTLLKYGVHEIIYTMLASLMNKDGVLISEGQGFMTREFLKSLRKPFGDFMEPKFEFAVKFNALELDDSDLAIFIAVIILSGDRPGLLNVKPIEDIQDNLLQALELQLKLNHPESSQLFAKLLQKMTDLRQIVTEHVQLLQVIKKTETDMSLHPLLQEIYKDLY
How it was run: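 PPAR-gamma-UAS-bla HEK293 cells (3000/well, 1% charcoal/dextran-stripped FBS) were preincubated 6-6.5 h at 37 C, given titrated compounds, then stimulated with 50 nM rosiglitazone for 16 h. Beta-lactamase activity was read with CCF4 dye; IC50 came from Hill fits.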

[5] = qHTS assay for small molecule agonists of the antioxidant response element (ARE) signaling pathway (AID 651741; active = well fitted activation curve with a large enough effect in the signal ratio; the % refers to the signal ratio; note: potency is the fitted concentration of half-maximal effect; for activation: % of control where 0% means no effect)
How it was run: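 ARE-bla HepG2 cells (beta-lactamase reporter under ARE control) were plated at 2,000 cells/well, preincubated 5 h at 37 C/5% CO2, then treated with DMSO-dissolved compounds for 16 h at 37 C; LiveBLAzer B/G FRET substrate added, fluorescence read after 2 h at room temperature.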

[6] = qHTS assay for small molecule activators of the human pregnane X receptor (PXR) signaling pathway (AID 720659; call rule not given here; note: 0% is about no effect)
[7] = qHTS assay for small molecule agonists of retinoid X receptor alpha signaling (AID 588544); conditions: HEK293T RXRa-UAS-bla, beta-lactamase reporter, 18 h; 530 nm emission
[8] = molecular target: Peroxisome proliferator-activated receptor delta (Homo sapiens) (UniProt Q03181); assay: qHTS assay for small molecule antagonists of peroxisome proliferator-activated receptor delta signaling (AID 588535; active = well fitted inhibition curve with a large enough effect in the signal ratio, with a control signal flat, not every such curve was filed as active; the % refers to the signal ratio)
Peroxisome proliferator-activated receptor delta (Homo sapiens), sequence (Q03181 whole entry, looked up): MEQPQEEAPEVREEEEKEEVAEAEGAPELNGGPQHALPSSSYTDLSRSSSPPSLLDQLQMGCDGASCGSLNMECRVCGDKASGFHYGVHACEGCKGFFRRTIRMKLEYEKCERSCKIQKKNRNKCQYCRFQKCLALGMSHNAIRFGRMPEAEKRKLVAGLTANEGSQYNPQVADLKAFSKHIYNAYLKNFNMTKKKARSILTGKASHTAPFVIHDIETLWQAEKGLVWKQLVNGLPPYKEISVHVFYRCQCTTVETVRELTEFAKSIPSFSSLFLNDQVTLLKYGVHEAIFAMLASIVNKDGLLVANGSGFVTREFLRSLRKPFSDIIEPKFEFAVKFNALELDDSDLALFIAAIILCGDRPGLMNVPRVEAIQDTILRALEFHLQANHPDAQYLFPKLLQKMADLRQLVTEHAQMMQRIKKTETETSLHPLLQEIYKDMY
How it was run: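 GeneBLAzer PPAR-delta-UAS-bla HEK293T cells in medium with 2% charcoal/dextran FBS were preincubated 5 hrs at 37 C, then given compounds, incubated 18 hrs at 37 C, and read by CCF4 beta-lactamase fluorescence; IC50 from Hill fits.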

[9] = molecular target: Peroxisome proliferator-activated receptor gamma (Homo sapiens) (UniProt P37231); assay: qHTS assay for small molecule agonists of peroxisome proliferator-activated receptor gamma signaling (AID 588536; active = well fitted curve in the direction sought with a large enough effect in the signal ratio, with a control signal flat, not every such curve was filed as active; the % refers to the signal ratio;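 note: 0% = DMSO basal wells and 100% = rosiglitazone at 2 µM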)
How it was run: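 HEK293 UAS-bla reporter line, 1% charcoal/dextran FBS; titration, 16 h, 37 C; CCF4 loading 2 h RT; fluorescence 460/530 nm. Normalized to rosiglitazone 2 uM = 100%, DMSO = 0%.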

[10] = molecular target: Estrogen receptor (Homo sapiens) (UniProt P03372); assay: qHTS assay for small molecule agonists of estrogen receptor alpha signaling (AID 588514); note: nearly all actives have a fitted effect of over 70% in size; note: potency is the fitted concentration of half-maximal effect;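 for activation: 0% = vehicle only and 100% = reference agonist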
How it was run: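 Reporter-gene assay. […] controls beta-lactamase in HEK 293 GripTite cells; after 18 hrs with compound, CCF4 substrate is added for 2 hrs and fluorescence is read.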

[11] = molecular target: Androgen receptor (Homo sapiens) (UniProt P10275); assay: qHTS assay for small molecule agonists of androgen receptor signaling (AID 588515; active = well fitted curve in the direction sought with a large enough effect in the signal ratio, with a control signal flat; the % refers to the signal ratio; note: % is set by controls: 0 for no effect and ±100 for the full control effect); conditions: AR-UAS-bla HEK293, beta-lactamase ratio, agonist 16 h; stronger effect = higher value
Androgen receptor (Homo sapiens), sequence (P10275 whole entry, looked up): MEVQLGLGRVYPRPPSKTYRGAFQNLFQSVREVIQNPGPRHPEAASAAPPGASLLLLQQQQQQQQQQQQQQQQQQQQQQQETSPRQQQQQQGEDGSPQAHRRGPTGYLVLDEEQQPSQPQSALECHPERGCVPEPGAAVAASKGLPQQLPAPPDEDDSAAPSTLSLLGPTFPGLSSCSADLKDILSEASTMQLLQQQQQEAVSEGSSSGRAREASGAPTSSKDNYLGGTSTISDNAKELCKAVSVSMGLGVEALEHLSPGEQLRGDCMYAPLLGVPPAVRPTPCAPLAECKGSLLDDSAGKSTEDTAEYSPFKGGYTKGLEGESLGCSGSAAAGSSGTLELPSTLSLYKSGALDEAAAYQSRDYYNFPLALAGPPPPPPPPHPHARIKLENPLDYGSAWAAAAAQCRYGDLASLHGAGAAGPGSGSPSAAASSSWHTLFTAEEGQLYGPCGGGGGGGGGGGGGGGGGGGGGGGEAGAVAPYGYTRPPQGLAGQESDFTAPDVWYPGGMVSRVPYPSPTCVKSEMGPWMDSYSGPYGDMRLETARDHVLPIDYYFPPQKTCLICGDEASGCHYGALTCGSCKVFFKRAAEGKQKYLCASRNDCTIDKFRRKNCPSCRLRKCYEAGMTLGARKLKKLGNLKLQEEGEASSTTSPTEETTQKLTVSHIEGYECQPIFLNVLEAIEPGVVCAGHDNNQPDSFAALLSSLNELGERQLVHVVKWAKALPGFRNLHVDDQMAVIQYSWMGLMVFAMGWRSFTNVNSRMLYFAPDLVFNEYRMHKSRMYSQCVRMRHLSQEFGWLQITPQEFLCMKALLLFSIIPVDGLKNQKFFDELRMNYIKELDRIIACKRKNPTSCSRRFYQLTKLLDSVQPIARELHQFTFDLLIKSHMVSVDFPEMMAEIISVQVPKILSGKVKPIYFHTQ
How it was run: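 EC50 and efficacy came from Hill fits of titrations (up to 92 uM) normalized to 30 nM R1881 as 100% and DMSO as 0%. Compound exposure was 16 h at 37 C on AR-UAS-bla HEK293 cells, with a 405/460/530 nm CCF4 fluorescence read.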

[12] = molecular target: Androgen receptor (Homo sapiens) (UniProt P10275); assay: qHTS assay for small molecule antagonists of androgen receptor signaling (AID 588516; active = well fitted curve in the direction sought with a large enough effect in the signal ratio, with a control signal flat, not every such curve was filed as active; the % refers to the signal ratio; note: % is set by controls: 0 for no effect and ±100 for the full control effect)
How it was run: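 Compounds tested in titration against 10 nM R1881 in AR-responsive bla reporter HEK 293 cells; CCF4 fluorescence (460/530 nm) after 16 h exposure gave IC50 and efficacy.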

[13] = molecular target: Luciferin 4-monooxygenase (Photinus pyralis) (UniProt P08659); assay: Biochemical firefly luciferase enzyme assay for NPC (AID 624030; active = well fitted inhibition curve with a large enough effect;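 note: purified P. pyralis luciferase at 10 nM with luciferin and ATP substrate; series mostly up to about 59 µM; 0% = DMSO and -100% = full luciferase inhibition by PTC124 control; nearly all actives have a fitted effect of over 70% in size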)
Luciferin 4-monooxygenase (Photinus pyralis), sequence (P08659 whole entry, looked up): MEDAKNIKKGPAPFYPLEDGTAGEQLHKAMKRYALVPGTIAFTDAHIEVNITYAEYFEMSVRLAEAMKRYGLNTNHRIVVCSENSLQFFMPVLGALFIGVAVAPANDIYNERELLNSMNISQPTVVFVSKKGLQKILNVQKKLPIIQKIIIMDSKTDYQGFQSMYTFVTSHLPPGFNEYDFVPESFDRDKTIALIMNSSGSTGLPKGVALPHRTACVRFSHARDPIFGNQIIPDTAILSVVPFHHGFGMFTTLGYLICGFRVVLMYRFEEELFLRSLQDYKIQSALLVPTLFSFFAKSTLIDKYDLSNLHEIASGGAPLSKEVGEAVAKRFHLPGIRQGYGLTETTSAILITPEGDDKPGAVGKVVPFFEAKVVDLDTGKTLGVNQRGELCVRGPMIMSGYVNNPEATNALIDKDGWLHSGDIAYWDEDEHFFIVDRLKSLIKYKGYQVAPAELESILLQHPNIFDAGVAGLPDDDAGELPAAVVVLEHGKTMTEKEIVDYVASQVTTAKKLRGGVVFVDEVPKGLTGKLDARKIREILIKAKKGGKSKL
How it was run: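 Counter-screen for direct inhibition of the luciferase enzyme by approved-drug library compounds, run at 10 nM enzyme in 50 mM Tris acetate (final). Luminescence was read within 5 min of enzyme-buffer addition and normalized to PTC124 versus DMSO (0%).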

CC1(c2ccc(Oc3ccccc3)cc2)OC(=O)N(Nc2ccccc2)C1=O (configuration not stated)
active: Potency [1] 15.8 µM [inhibitor] | Potency [2] 35.5 µM
inactive: activation [3] 4.14%

CCC[CH2][Sn]([CH2]CCC)([O]C(C)=O)[O]C(C)=O
inactive: Potency [1] | activation [3] -0.854% | Potency [4] | outcome [6]
active: Potency [2] 12.6 µM | Potency [5] 30.6 µM

COP(=S)(OC)Oc1ccc([N+](=O)[O-])c(C)c1
-4.53%: max response [7]
inactive: Potency [1] | Potency [2] | activation [3] 2.17% | Potency [4]

CNC(=S)S
inactive: Potency [1] | Potency [8] | Potency [9] | Potency [4] | outcome [6]
-26.8%: max response [7]

CC(C)CCCCCCOC(=O)c1ccccc1C(=O)OCCCCCCC(C)C
inactive: Potency [10] | activation [11] 13.4% | Potency [12] | Potency [2] | activation [3] 0.284% | Potency [8] | Potency [5] | outcome [6]
-16.4%: max response [7]

COC(=O)NS(=O)(=O)c1ccc(N)cc1
-13.8% and -12.5%: max response [7]
inactive: Potency [1] | Potency [8] | Potency [9] | Potency [4] | outcome [6]

CCOP(=O)(OCC)SCSP(=S)(OCC)OCC
inactive: Potency [10] | activation [11] -6.59% | Potency [12] | Potency [2] | activation [3] 10.4% | Potency [8] | Potency [4]

O=C(Nc1ccccc1)Nc1cnns1
inactive: Potency [10] | Potency [2] | activation [3] -0.107% | Potency [8]

CC1(C)CC/C(=C\c2ccc(Cl)cc2)C1(O)Cn1cncn1 (configuration not stated)
6%: max response [7]
inactive: Potency [10] | activation [11] -0.862% | Potency [12] | Potency [9] | Potency [4] | Potency [13]

COc1cc(OC)nc(NC(=O)NS(=O)(=O)c2ncccc2C(F)(F)F)n1
inactive: Potency [10] | activation [11] 3.3% | Potency [12] | Potency [2] | activation [3] -0.618% | Potency [8] | Potency [9] | Potency [4] | outcome [6]
-4.69%: max response [7]

O=C(NC(=O)c1c(F)cccc1F)Nc1cc(Cl)c(OC(F)(F)C(F)F)c(Cl)c1
5.34%: max response [7]
inactive: Potency [10] | activation [11] 7.72% | Potency [9] | Potency [4]

CCC(C)(C)c1ccc(O)c(C(C)(C)CC)c1
inactive: Potency [10] | Potency [2] | Potency [8] | Potency [9]
active: Potency [5] 61.1 µM

CC1=C(C(=O)Nc2ccccc2)S(=O)(=O)CCO1
active: Potency [5] 8.63 µM
inactive: Potency [10] | activation [3] -2.72% | Potency [9] | outcome [6]

CC(C)(C)C(O)C(Oc1ccc(-c2ccccc2)cc1)n1cncn1 (configuration not stated)
inactive: Potency [10] | activation [11] -4.84% | Potency [2] | activation [3] 2.98% | Potency [8] | Potency [9]
active: Potency [5] 68.6 µM

C#CCN1C(=O)COc2cc(F)c(N3C(=O)C4=C(CCCC4)C3=O)cc21
inactive: Potency [10] | activation [11] 8.69% | Potency [12] | Potency [9] | outcome [6]
-8.78%: max response [7]

COc1cc(OC)nc(NC(=O)NS(=O)(=O)c2ncccc2OCC(F)(F)F)n1
-19.3%: max response [7]
inactive: Potency [10] | Potency [2] | activation [3] 0.378% | Potency [8] | Potency [9] | Potency [4] | Potency [5]

CCOP(=O)(OCC)OC(Cl)C(Cl)(Cl)Cl (configuration not stated)
inactive: Potency [10] | activation [11] -3.01% | Potency [2] | activation [3] 4.93% | outcome [6]
-5.65%: max response [7]

CCCCCCCCCCCCCCC(Br)C(=O)O (configuration not stated)
-6.32%: max response [7]
active: Potency [5] 21.7 µM
inactive: Potency [10] | Potency [2] | activation [3] 4.69% | Potency [4] | outcome [6]

O=C(O)C1(O)c2ccccc2-c2ccc(Cl)cc21 (configuration not stated)
inactive: Potency [10] | activation [11] -1.34% | activation [3] 8.73% | outcome [6]
active: Potency [5] 48.6 µM

CCCCOCN(C(=O)CCl)c1c(CC)cccc1CC
inactive: Potency [10] | Potency [2] | activation [3] -0.328%
active: Potency [5] 24.3 µM

CCOP(=O)(OCC)SCS(=O)(=O)C(C)(C)C
4.6%: max response [7]
inactive: Potency [10] | activation [11] 11.8% | Potency [2] | activation [3] -5.69% | Potency [8] | Potency [4] | outcome [6]

CCC(C)(NC(=O)c1cc(Cl)c(C)c(Cl)c1)C(=O)CCl (configuration not stated)
inactive: Potency [10] | Potency [2] | activation [3] -3.52% | Potency [8] | Potency [9]

CC(C)C1(C)N=C(c2nc3ccccc3cc2C(=O)O)NC1=O (configuration not stated)
5.36%: max response [7]
inactive: Potency [10] | Potency [2] | Potency [4]

COC[C@H](C)N(C(=O)CCl)c1c(C)csc1C
inactive: Potency [10] | Potency [2] | activation [3] -0.72% | Potency [8] | Potency [9]
active: Potency [5] 19.3 µM

CNC(=O)Oc1cc(C)c(SC)c(C)c1
inactive: activation [11] 1.32% | Potency [12] | activation [3] 5.14% | Potency [8] | Potency [9] | Potency [4]
active: Potency [10] 25.1 µM | Potency [5] 27.3 µM
